{"source": "PubChem BioAssay (NCI)", "note": "This is part of a sample that, as a whole, favours compounds with a hit. Of some 83,000 tested, about 20% had one in any assay.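 Values shown are percent growth following 48 h exposure of cells in 96-well plates to a single concentration of compound; below 10 was considered active.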 A number with no mark means an inactive call. Active and inactive are the calls of the source."}
{"tested_on": "HOP-62 NSCLC", "experiment": "NCI-60 one-dose screen, 48 h (100 = growth as untreated, 0 = no growth, -100 = all killed)", "settings": "10 µM"}
{"smiles": "CSc1nn(-c2ccccc2)c2ncnc(Oc3ccccc3)c12", "growth": "96.7%"}
{"smiles": "COc1ccc(/C=C/C(=O)Nc2ccc(-c3nc4ccc(OC)cc4s3)cc2)cc1", "growth": "101%"}
{"smiles": "O=C(/C=C/c1cc2ccccc2[nH]c1=O)c1ccc2c(c1)OCO2", "growth": "98%"}
{"smiles": "COc1ccc(N2C(=O)C3c4[nH]c5ccc(OCc6ccccc6)cc5c4C4CCC(C(C)C)CC4C3C2=O)cc1", "note": "(stereo not given)", "growth": "113%"}
{"smiles": "COc1cc(C(=C2O[C@@H]([C@H]3COC(C)(C)O3)[C@H]3OC(C)(C)O[C@@H]23)c2cc(OC)c(OC)c(OC)c2)cc(OC)c1OC", "growth": "104%"}
{"smiles": "COc1ccccc1/C=C/C(=O)c1ccccc1", "growth": "88.3%"}
{"smiles": "COc1ccc(C2=Nc3c(C)nn(-c4ccccc4)c3NC(c3ccc(Oc4ccnc5cc(Cl)ccc45)c(OC)c3)C2)cc1", "note": "(stereo not given)", "growth": "113%"}
{"smiles": "NC(=O)SCC(=O)Nc1ccc(S(N)(=O)=O)cc1", "growth": "101%"}
{"smiles": "c1ccc([I+]c2ccccc2)cc1", "growth": "53.3%"}
{"smiles": "CCN1CCCC1CNC(=O)c1ncc(-c2ccc(C(F)(F)F)cc2)c(NC2CCCCCC2)n1", "note": "(stereo not given)", "growth": "97%"}
{"smiles": "Cc1ccc(N=Nc2c(N)nc(N)[nH]c2=O)cc1C", "growth": "92.9%"}
{"smiles": "COc1ccc(/C=C2/CN(C(=O)c3ccc(C)cc3)C/C(=C\\c3ccc(OC)cc3)C2=O)cc1", "growth": "89.7%"}
{"smiles": "COc1cc(-c2cc(/C=C3\\C(=O)Nc4cc(Cl)ccc43)[nH]n2)cc(OC)c1OC", "growth": "43.3%"}
{"smiles": "O=C(Nc1cccc(-n2cc(-c3ccncc3)c(-c3ccc(O)c(Cl)c3)n2)c1)c1ccc(N2CCOCC2)c(C(F)(F)F)c1", "growth": "41.5%"}
{"smiles": "COc1ccccc1CNCCCN1C(=O)c2ccc3c4c(ccc(c24)C1=O)C(=O)N(CCCN)C3=O", "growth": "18.7%"}
{"smiles": "N=c1c2c(-c3ccccc3)c(-c3ccccc3)n(Cc3ccccc3)c2ncn1CCCO", "growth": "52.9%"}
{"smiles": "CCCC(F)C(=O)O", "note": "(stereo not given)", "growth": "113%"}
{"smiles": "O=C(N/N=C\\c1cc(Cl)ccc1[N+](=O)[O-])c1ccco1", "growth": "110%"}
{"smiles": "COC(=O)c1ccc(=O)oc1", "growth": "96.1%"}
{"smiles": "Oc1[nH]c2ccc(Cl)cc2c1/C=c1/ccc2c(c1)N=C(c1cc(F)cc(F)c1)N=2", "growth": "58.7%"}
{"smiles": "CN(Cc1ccccc1)Cc1ccc([N+](=O)[O-])cc1I", "growth": "101%"}
{"smiles": "O=C(CCCCC(=O)Nc1ccc2c(c1)/C(=C/c1ccc[nH]1)C(=O)N2)NO", "growth": "94.3%"}
{"smiles": "O=C1/C(=C/c2ccc(Cl)cc2)SC(=Nc2ccc(Cl)cc2)N1Cc1nc2ccccc2[nH]1", "growth": "68.6%"}
{"smiles": "O=C(C[P+](c1ccccc1)(c1ccccc1)c1ccccc1)C[P+](c1ccccc1)(c1ccccc1)c1ccccc1", "growth": "-59.8% (active)"}
{"smiles": "N=C(N)c1ccc(-c2ccc(-c3ccccc3)o2)nc1", "growth": "91.8%"}
{"smiles": "COc1cc(/C=C2\\CCCC3=C2N=C2SC=NN2C3c2cc(OC)c(OC)c(OC)c2)cc(OC)c1OC", "note": "(stereo not given)", "growth": "11.8%"}
{"tested_on": "NCI-H460 lung", "experiment": "NCI-60 one-dose screen, 48 h (100 = growth as untreated, 0 = no growth, -100 = all killed)", "settings": "10 µM"}
{"smiles": "CN(C)CCOc1nc2ccccc2c2c1-c1ccc(Cl)cc1C2=O", "growth": "-20.7% (active)"}
{"smiles": "CCOC(=O)C(CSC(c1ccccc1)(c1ccccc1)c1ccccc1)NC(=O)C(CSC(c1ccccc1)(c1ccccc1)c1ccccc1)NC(c1ccccc1)(c1ccccc1)c1ccccc1", "note": "(stereo not given)", "growth": "106%"}
{"smiles": "O=C1OCC2=C1C(c1cccc(Cl)c1)c1cc3c(cc1N2CCO)CCC3", "note": "(stereo not given)", "growth": "-12.7% (active)"}
{"smiles": "O=C(Nc1ccc(Cl)cc1)N1NC(c2ccc(Cl)cc2)C=C1c1ccccc1", "note": "(stereo not given)", "growth": "105%"}
{"smiles": "S=c1[nH]ccn1-c1c(Cl)cccc1Cl", "growth": "101%"}
{"smiles": "Cc1ccc(NC(=O)CSc2nc3ccccc3c(=O)n2CCc2ccccc2)c(C(=O)O)c1", "growth": "110%"}
{"smiles": "O=S(=O)(NCCCNc1nccc(-c2c(-c3ccc(F)cc3)nc3sccn23)n1)c1ccc(F)cc1", "growth": "26.9%"}
{"smiles": "CCn1cc(C(=O)O)c(=O)c2cnc(N3CCCC3)nc21", "growth": "110%"}
{"smiles": "O=c1c2ccccc2nc(SCCN2CCCCC2)n1CCc1ccccc1", "growth": "105%"}
{"smiles": "COc1cc2cc3c(nc2cc1OC)CCN3Cc1ccc(NC(=O)c2ccc(Cl)c(C(F)(F)F)c2)cc1", "growth": "107%"}
{"smiles": "CN(C)C(=S)N/N=C\\C=N/NC(=S)N(C)C", "growth": "23.7%"}
{"smiles": "COc1cc(Cl)cc(-c2nn(-c3cccc(NC(=O)c4ccc(Cl)c(Cl)c4)c3)cc2-c2ccncc2)c1", "growth": "65.2%"}
{"smiles": "CCCCCCCCCCCCCCCC(=O)OC1[C@@H](OC(=O)CCCCCCCCCCCCCCC)[C@@H](C(=O)N[C@@H](CCCCN)C(=O)OC)O[C@H]1n1cnc2c(=O)[nH]c(NC(=O)C(C)C)nc21", "note": "(stereo not given in full)", "growth": "101%"}
{"smiles": "CSc1nn(-c2ccccc2)c2ncnc(Oc3ccccc3)c12", "growth": "103%"}
{"smiles": "COc1ccc(/C=C/C(=O)Nc2ccc(-c3nc4ccc(OC)cc4s3)cc2)cc1", "growth": "106%"}
{"smiles": "O=C(/C=C/c1cc2ccccc2[nH]c1=O)c1ccc2c(c1)OCO2", "growth": "94.4%"}
{"smiles": "COc1ccc(N2C(=O)C3c4[nH]c5ccc(OCc6ccccc6)cc5c4C4CCC(C(C)C)CC4C3C2=O)cc1", "note": "(stereo not given)", "growth": "103%"}
{"smiles": "COc1cc(C(=C2O[C@@H]([C@H]3COC(C)(C)O3)[C@H]3OC(C)(C)O[C@@H]23)c2cc(OC)c(OC)c(OC)c2)cc(OC)c1OC", "growth": "111%"}
{"smiles": "COc1ccccc1/C=C/C(=O)c1ccccc1", "growth": "90%"}
{"smiles": "COc1ccc(C2=Nc3c(C)nn(-c4ccccc4)c3NC(c3ccc(Oc4ccnc5cc(Cl)ccc45)c(OC)c3)C2)cc1", "note": "(stereo not given)", "growth": "81.6%"}
{"smiles": "NC(=O)SCC(=O)Nc1ccc(S(N)(=O)=O)cc1", "growth": "108%"}
{"smiles": "c1ccc([I+]c2ccccc2)cc1", "growth": "86.5%"}
{"smiles": "CCN1CCCC1CNC(=O)c1ncc(-c2ccc(C(F)(F)F)cc2)c(NC2CCCCCC2)n1", "note": "(stereo not given)", "growth": "80.4%"}
{"smiles": "Cc1ccc(N=Nc2c(N)nc(N)[nH]c2=O)cc1C", "growth": "107%"}
{"smiles": "COc1ccc(/C=C2/CN(C(=O)c3ccc(C)cc3)C/C(=C\\c3ccc(OC)cc3)C2=O)cc1", "growth": "105%"}
{"smiles": "COc1cc(-c2cc(/C=C3\\C(=O)Nc4cc(Cl)ccc43)[nH]n2)cc(OC)c1OC", "growth": "34.7%"}
{"smiles": "O=C(Nc1cccc(-n2cc(-c3ccncc3)c(-c3ccc(O)c(Cl)c3)n2)c1)c1ccc(N2CCOCC2)c(C(F)(F)F)c1", "growth": "11.6%"}
{"smiles": "COc1ccccc1CNCCCN1C(=O)c2ccc3c4c(ccc(c24)C1=O)C(=O)N(CCCN)C3=O", "growth": "-50.8% (active)"}
{"smiles": "N=c1c2c(-c3ccccc3)c(-c3ccccc3)n(Cc3ccccc3)c2ncn1CCCO", "growth": "8.17% (active)"}
{"smiles": "CCCC(F)C(=O)O", "note": "(stereo not given)", "growth": "106%"}
{"smiles": "O=C(N/N=C\\c1cc(Cl)ccc1[N+](=O)[O-])c1ccco1", "growth": "101%"}
{"smiles": "COC(=O)c1ccc(=O)oc1", "growth": "110%"}
{"smiles": "Oc1[nH]c2ccc(Cl)cc2c1/C=c1/ccc2c(c1)N=C(c1cc(F)cc(F)c1)N=2", "growth": "63.8%"}
{"smiles": "CN(Cc1ccccc1)Cc1ccc([N+](=O)[O-])cc1I", "growth": "97.3%"}
{"smiles": "O=C(CCCCC(=O)Nc1ccc2c(c1)/C(=C/c1ccc[nH]1)C(=O)N2)NO", "growth": "97.6%"}
{"smiles": "O=C1/C(=C/c2ccc(Cl)cc2)SC(=Nc2ccc(Cl)cc2)N1Cc1nc2ccccc2[nH]1", "growth": "85.3%"}
{"smiles": "O=C(C[P+](c1ccccc1)(c1ccccc1)c1ccccc1)C[P+](c1ccccc1)(c1ccccc1)c1ccccc1", "growth": "-68.3% (active)"}
{"smiles": "N=C(N)c1ccc(-c2ccc(-c3ccccc3)o2)nc1", "growth": "90.3%"}
{"smiles": "COc1cc(/C=C2\\CCCC3=C2N=C2SC=NN2C3c2cc(OC)c(OC)c(OC)c2)cc(OC)c1OC", "note": "(stereo not given)", "growth": "1.24% (active)"}
